24 compounds from PubChem BioAssay AID504700 (The Scripps Research Institute Molecular Screening Center, 2011) can be followed below.

Each structure is given as a SMILES string. The campaign covered roughly 340,000 compounds. About 270 (0.079%) were called active. What follows is part of a selection rich in actives, with near analogues and random picks from the rest. A number with no mark means an inactive call.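 Rule for the calls: active = activation above a cutoff set at the mean over all compounds plus 3 SD (cut at about 18% in these data); inactive = the rest.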

The assay deals with cAMP-dependent protein kinase catalytic subunit beta (Homo sapiens) + cAMP-dependent protein kinase type II-beta regulatory subunit (Homo sapiens) (UniProt P22694+P31323). The experiment in a line: compounds dissociating PKAc from R2B subunit – biochemical, fluorescence polarization, Cy5-IP20, human, primary screen (AID 504700).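 Note: higher means more holoenzyme dissociation and a rise in polarization.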 Particulars: PKA-R2B holoenzyme dissociation, at 11.4 µM, hits give high values, 0% DMSO only, 100% 113 µM cGMP, R2B truncated from residue 108, S112A mutant. A general note: Polarisation of emitted light reports the rotation of a fluorescent probe.
Chain of cAMP-dependent protein kinase catalytic subunit beta (Homo sapiens) + cAMP-dependent protein kinase type II-beta regulatory subunit (Homo sapiens) (P31323 whole entry, looked up, other chains not shown, the tested form may be a part): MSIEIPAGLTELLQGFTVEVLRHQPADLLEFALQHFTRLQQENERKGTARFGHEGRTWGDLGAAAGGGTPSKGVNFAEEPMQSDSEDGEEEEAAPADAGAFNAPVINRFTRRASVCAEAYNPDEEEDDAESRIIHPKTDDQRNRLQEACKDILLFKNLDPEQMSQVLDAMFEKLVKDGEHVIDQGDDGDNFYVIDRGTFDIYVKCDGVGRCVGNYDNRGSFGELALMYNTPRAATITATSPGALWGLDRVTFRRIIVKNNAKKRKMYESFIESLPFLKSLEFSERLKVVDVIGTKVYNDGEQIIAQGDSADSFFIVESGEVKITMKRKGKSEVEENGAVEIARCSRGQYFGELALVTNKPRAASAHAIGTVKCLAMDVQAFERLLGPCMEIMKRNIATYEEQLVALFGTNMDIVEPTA
Regarding `C[C@@H]1Cn2cnc(C(=O)Nc3ccc(CNC(=O)OC(C)(C)C)cc3)c2C(=O)N1`, the activation was -0.19%.

Take `CCC(Oc1ccccc1)C(=O)OCC(=O)Nc1c(C)nn(-c2ccccc2)c1C` (centres undefined): the activation was -5.13%.

For `C[C@@H]1CN([C@@H](C)CO)C(=O)c2cc(Br)cnc2O[C@H]1CN(C)Cc1ccc(-c2ccccc2)cc1`, the activation was 1.42%.

For `C[C@@H]1CN([C@@H](C)CO)S(=O)(=O)c2ccc(C#Cc3cccc(F)c3)cc2O[C@H]1CN(C)S(=O)(=O)c1cn(C)cn1`, the activation was 7.01%.

As for `Cc1ccc(S(=O)(=O)N2C[C@H]3n4c(=O)ccc(=O)n4C[C@H](OC(=O)NC4CCCC4)[C@@]3(O)C2)cc1`, the activation is 8.63%.

Take `Cc1sc2nc(-c3ccccc3F)oc(=O)c2c1C`: the activation is -7.56%.

For `CC(C)N=C1CCCC1C(=S)SSC(=S)C1CCCC1=NC(C)C` (centres undefined), the activation was -0.99%.

`COc1ccc(CC(NC(C)=O)C(=O)NC2CCN(C(=O)c3ccc(OC)c(OC)c3)CC2)cc1OC` (centres undefined): the activation was -5.58%.

Consider `C=CCOc1cccc(C2C(C(=O)c3ccc(C)o3)=C(O)C(=O)N2CCN2CCOCC2)c1` (centres undefined), for which the activation was 2.21%.

Consider `Cc1cc2c3ccccc3[nH]c(=O)n2n1`, for which the activation is -8.33%.

For the compound `O=C(CC(CC(=O)c1ccccc1)c1ccco1)c1ccccc1`, the activation is -2.04%.

For `Cc1cn([C@H]2C[C@H](O)[C@@H](CNC(=O)[C@H](N)Cc3cccnc3)O2)c(=O)[nH]c1=O`, the activation was 3.26%.

Turning to `Cc1[nH]c2ccccc2c1C(=O)C(=O)NCc1nnnn1-c1cccc(F)c1`, the activation is -2.65%.

`COc1ccc(-c2cnc3c(c2)C(=O)N([C@H](C)CO)C[C@@H](C)[C@H](CN(C)Cc2ccccc2)O3)cc1`: the activation was 5.52%.

`COc1cccc(C(=O)Nc2ccc3nc4n(c(=O)c3c2)CCCCC4)c1`: the activation is -0.66%.

Turning to `O=Nc1c(O)cc(O)c2ccccc12`, the activation was -0.7%.

Turning to `Cc1cccc(C)c1NC(=O)CNC(=O)c1ccc(N2CCOCC2)c([N+](=O)[O-])c1`, the activation is -5.41%.

In the case of `CN1OC[C@@H]2CN(C(=O)c3ccc(-c4ccccc4)cc3)[C@H](c3ccc(-c4cccc(F)c4)cc3)C[C@@H]21`, the activation is -8.75%.

As to `CCOC(=O)c1c(C)[nH]c(C)c1C(=O)COC(=O)/C=C/c1cccc([N+](=O)[O-])c1`, the activation was -7.22%.

For the compound `COc1cccc(OC)c1C(=O)N1CCN(Cc2ccccc2F)CC1`, the activation was -3.43%.

Turning to `CCc1cccc(CC)c1N1C(=O)CC(Sc2ccccc2N)C1=O` (centres undefined), the activation is 3.56%.

`CC1(C)CC(=O)C=C(c2ccc(COC(=O)c3cc(F)cc(F)c3)cc2)C1=O`: the activation was 4.64%.

Regarding `CCCC(=O)Nc1ncnc2c1ncn2[C@@H]1O[C@@H]2OP(=O)(O)OC[C@H]2[C@H]1OC(=O)CCC`, the activation was 42.6% (active).

Consider `CC1(C)CN(CCc2ccccc2)C(=O)[C@H]1CC(=O)Nc1ccc(Br)cc1`, for which the activation was -0.64%.
